Screening results (PubChem BioAssay)
A selection: hits, their analogues and other compounds. The true share with any hit is near 4.8%.
SKKanGAS inh – S. pyogenes SKKanGAS growth inhibitors in kanamycin, primary screen, streptokinase expression inhibitor project, SKKanGAS strain, BacTiter-Glo luminescence | AID 1662, 2009 | 300,000 tested, 1.3% active | 6 h | inhibition, % at 7.5 µM;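 active means mean replicate score, as percent of positive control median, at least 50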;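 further: strain carries kanamycin resistance gene driven by streptokinase promoter and grows in 40 µg/ml kanamycin; loss of luminescence reflects streptokinase promoter inhibition or plain growth inhibition; 0% = median of DMSO wells and 100% = positive control at its reference dose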
tim10-1 inh – growth inhibitors of tim10-1 mutant yeast, primary screen, luminescence, uHTS. S. cerevisiae tim10-1 ts strain growth, BacTiter-Glo, 24 h. inhibition, % at 20 µM. 330,000 tested, 2.2% active. AID 463190, 2010;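 active means inhibition of at least 40%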;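 further: mutant grown at 25 °C; 0% = DMSO wells with yeast and 100% = wells holding no yeast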
PfHsp90 yeast 2 – growth inhibition of PfHsp90-expressing yeast, primary screen, antimalarial PfHsp90 inhibitor project, S. cerevisiae, BacTiter-Glo luminescence, single point, set 2 | BacTiter-Glo ATP, 48 h; yeast lacking PDR1 and PDR3 efflux regulators | inhibition, % at 9.4 µM | 310,000 tested, 0.32% active | AID 504621, 2011;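 active means every replicate shows inhibition above about 80%, whatever the replicate mean, limit read from the data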;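 further: 0% = DMSO neutral controls and 100% = 20 µM radicicol positive controls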
TIM10 inh – growth inhibitors of isogenic TIM10 control yeast, primary screen, counter-screen for tim10-1 yeast inhibitor project, luminescence, uHTS; inhibition, % at 10 µM; S. cerevisiae TIM10 strain growth, BacTiter-Glo luminescence, 24 h; AID 463195, 2010; 330,000 tested, 1.4% active;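 active means inhibition of 40% or more at the single tested concentration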;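 further: wild-type TIM10 isogenic control strain grown at permissive 25 °C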
NALP1 yeast inh – NALP1 inflammasome inhibitors in reconstituted yeast, colorimetric, S. cerevisiae, triplicate retest. 280,000 tested, 0.61% active. AID 2071, 2009. S. cerevisiae NALP1/ASC/caspase-1 growth, X-gal OD620, 72 h. inhibition, % at 10 µM; in the data active means inhibition mostly above about 24%, no sharp cut-off; inactive means mostly below about 32%
tim23-1 inh – growth inhibitors of tim23-1 mutant yeast, primary screen, luminescence, uHTS | S. cerevisiae tim23-1 growth, BacTiter-Glo luminescence, 24 h | inhibition, % at 20 µM | 330,000 tested, 1.3% active;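 active means growth inhibition of the mutant yeast at or above 50%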;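 further: temperature-sensitive mutant grown at 25 °C; plate controls were DMSO-treated mutant yeast for no effect and medium wells lacking yeast for full effect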
tim10-1 conf – growth inhibitors of tim10-1 mutant yeast, confirmation, single concentration, luminescence, S. cerevisiae. inhibition, % at 20 µM. AID 463213, 2010. 7,400 tested, 56% active. S. cerevisiae tim10-1 ts strain growth, BacTiter-Glo, 24 h. shares compounds with tim10-1 inh;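 active means inhibition of yeast growth at or above a set limit in either of two repeat tests at 20 µM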;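 further: tim10-1 mutant grown at permissive 25 °C to find synthetic lethal compounds; 0% = DMSO yeast wells and 100% = medium wells without yeast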
An asterisk follows results filed as active.

What do the screens show for `Oc1cc(Br)ccc1C=Nc1ccc(N2CCCCC2)cc1`?
SKKanGAS inh: -1; tim10-1 inh: 42*; PfHsp90 yeast 2: -9; TIM10 inh: 19; NALP1 yeast inh: 9; tim23-1 inh: 50; tim10-1 conf: 26

What do the screens show for `CN=c1scc(-c2ccc(OC)cc2)n1/N=C(\C)c1cccnc1`?
tim10-1 inh: -18; PfHsp90 yeast 2: 8; TIM10 inh: 17; NALP1 yeast inh: -4; tim23-1 inh: 31

What do the screens show for `CSc1ccccc1NC(=S)Nc1cccc(C(F)(F)F)c1`?
SKKanGAS inh: 8; tim10-1 inh: 12; PfHsp90 yeast 2: 13; TIM10 inh: 6; NALP1 yeast inh: 9; tim23-1 inh: -2

What do the screens show for `CN(C)c1ccc(/C=C/C(=O)c2ccccc2O)cc1`?
SKKanGAS inh: -5; tim10-1 inh: 21; PfHsp90 yeast 2: 14; TIM10 inh: 39; NALP1 yeast inh: 16; tim23-1 inh: 17

How did Cc1c(/C=C/C(=O)c2ccccc2O)cnn1C do in these assays?
SKKanGAS inh: -2; tim10-1 inh: 50*; PfHsp90 yeast 2: 14; TIM10 inh: 37; NALP1 yeast inh: 25; tim23-1 inh: 39; tim10-1 conf: 39*

What do the screens show for `Cc1ccc(-c2nc3ccccc3c(=O)n2O)cc1`?
SKKanGAS inh: 15; tim10-1 inh: 18; PfHsp90 yeast 2: 24; TIM10 inh: -2; NALP1 yeast inh: 20; tim23-1 inh: 43

Results for Cc1ccc(N2C(=O)N3[C@H]4c5ccccc5OC[C@@H]4[C@@H](c4ccccc4)[C@@]3(C)C2=O)cc1 ?
SKKanGAS inh: 0; tim10-1 inh: 49*; PfHsp90 yeast 2: -11; TIM10 inh: 7; NALP1 yeast inh: 2; tim23-1 inh: 24; tim10-1 conf: 19

Results for Cc1cc(C(=O)Nc2sc(C)c(C)c2C#N)no1 ?
SKKanGAS inh: 4; tim10-1 inh: 43*; PfHsp90 yeast 2: -5; TIM10 inh: 11; NALP1 yeast inh: 17; tim23-1 inh: 27; tim10-1 conf: 20

How did CC12CCC3c4ccc(O)cc4CCC3C1CCC2=O (stereo not given) do in these assays?
tim10-1 inh: -4; PfHsp90 yeast 2: -14; TIM10 inh: -48; tim23-1 inh: -2

What do the screens show for `CN(C)CCCN(C(=O)c1ccc2c(c1)CCCC2)c1nc2cc3c(cc2s1)OCO3`?
SKKanGAS inh: 3; tim10-1 inh: 42*; PfHsp90 yeast 2: 18; TIM10 inh: 17; NALP1 yeast inh: -70; tim23-1 inh: 17; tim10-1 conf: 25

How did Cc1nc(-c2cccc(NC(=O)c3ccco3)c2)cs1 do in these assays?
SKKanGAS inh: -3; tim10-1 inh: 8; PfHsp90 yeast 2: 1; TIM10 inh: 15; NALP1 yeast inh: 8; tim23-1 inh: 1

Results for O=C(Nc1ccc(NC(=O)c2cccs2)cc1Cl)c1ccco1 ?
SKKanGAS inh: -1; tim10-1 inh: -11; PfHsp90 yeast 2: 7; TIM10 inh: 19; NALP1 yeast inh: 19; tim23-1 inh: 34

What do the screens show for `O=c1[nH]cnc2scc(-c3ccccc3)c12`?
SKKanGAS inh: -2; tim10-1 inh: 1; PfHsp90 yeast 2: 14; TIM10 inh: 16; NALP1 yeast inh: -29; tim23-1 inh: -7

What do the screens show for `CCOc1ccccc1NC(=O)C1CCN(S(C)(=O)=O)CC1`?
SKKanGAS inh: 1; tim10-1 inh: -2; PfHsp90 yeast 2: -24; TIM10 inh: 7; NALP1 yeast inh: 9; tim23-1 inh: 3

How did COC(=O)CN1C(=S)N(c2ccc(OC)cc2)C(=O)/C1=C/c1ccc(OC)cc1 do in these assays?
SKKanGAS inh: -9; tim10-1 inh: 50*; PfHsp90 yeast 2: -4; TIM10 inh: 27; NALP1 yeast inh: -20; tim23-1 inh: 39; tim10-1 conf: 37*

What do the screens show for `CCOc1ccc(C(C)(O)CN2CCOCC2)cc1` (stereo not given)?
SKKanGAS inh: -2; tim10-1 inh: -10; PfHsp90 yeast 2: -4; TIM10 inh: -14; NALP1 yeast inh: 2; tim23-1 inh: 3

What do the screens show for `CCCNC(=O)c1sc2c(c1C(=O)Nc1ccccn1)CCCC2`?
SKKanGAS inh: -9; tim10-1 inh: 47*; PfHsp90 yeast 2: 4; TIM10 inh: 15; NALP1 yeast inh: 1; tim23-1 inh: 38; tim10-1 conf: 27

What do the screens show for `Cc1ccccc1CSCCNC(=S)Nc1ccccc1`?
SKKanGAS inh: -15; tim10-1 inh: 45*; PfHsp90 yeast 2: -15; TIM10 inh: 26; NALP1 yeast inh: -7; tim23-1 inh: 12; tim10-1 conf: 24

What do the screens show for `CCOC(=O)c1c(O)c2cc(Cl)ccc2n(CC)c1=O`?
SKKanGAS inh: -9; tim10-1 inh: 5; TIM10 inh: -21; NALP1 yeast inh: 49; tim23-1 inh: 10

Results for N/C(=N\OC(=O)c1ccc(Cl)cc1)c1ccc(Cl)cc1 ?
SKKanGAS inh: -5; tim10-1 inh: 43*; PfHsp90 yeast 2: 7; TIM10 inh: 12; NALP1 yeast inh: -142; tim23-1 inh: 23; tim10-1 conf: 34*

What do the screens show for `COc1cc(C(=O)N2CCN(c3cccc(C)c3C)CC2)cc(OC)c1OC`?
SKKanGAS inh: -7; tim10-1 inh: 42*; PfHsp90 yeast 2: -49; TIM10 inh: 21; NALP1 yeast inh: 17; tim23-1 inh: 42; tim10-1 conf: 2

What do the screens show for `COc1ccccc1C1=Nn2c(nnc2C2CCCCC2)SC1`?
tim10-1 inh: 44*; PfHsp90 yeast 2: 4; TIM10 inh: -3; NALP1 yeast inh: 3; tim23-1 inh: 16; tim10-1 conf: 19

What do the screens show for `CCCc1cc(=O)[nH]c(SCc2ccccc2Cl)n1`?
SKKanGAS inh: -3; tim10-1 inh: 25; PfHsp90 yeast 2: -32; TIM10 inh: 12; NALP1 yeast inh: 8; tim23-1 inh: 33

What do the screens show for `CCCn1c(CC)nc([N+](=O)[O-])c1S(=O)(=O)c1ccccc1`?
SKKanGAS inh: 11; tim10-1 inh: 54*; PfHsp90 yeast 2: 16; TIM10 inh: 38; NALP1 yeast inh: 9; tim23-1 inh: 40; tim10-1 conf: 43*

Results for COc1ccc(CNC(=O)CCC(=O)N2CC(C)Oc3ccccc32)cc1 (stereo not given) ?
SKKanGAS inh: -1; tim10-1 inh: 8; PfHsp90 yeast 2: 3; TIM10 inh: 0; NALP1 yeast inh: -2; tim23-1 inh: 6
